In ChEMBL document CHEMBL3988442, “University of Dundee, Small-Polar-MMV Screening Library” (2021):
Values joined by “and” are separate entries in the source; they are usually repeats but may differ in a detail not shown here. Equal values may be shown once. In all, about 38,000 compounds went through this assay and about 1,200 (3.2%) showed an effect of 50% or more. The median lay at about -58%. The list comes from a sample in which strong results are over-represented; it also holds similar structures and randomly drawn compounds.

Test system: Plasmodium falciparum
Test: Calibr Malaria Delayed Death Assay SOP
Format: functional, organism-based
Design: scale not given: in the data most compounds retested in dose-response had high values
Conditions: concentration 4.99e-06 (unit not given; other assays of the set use mol/L)

Row | SMILES | Percent Effect | Percent Effect (4.99 µM)
1 | CSc1ccc(-c2nc(CN3C[C@@H](C)NC[C@@H]3C)c(C)o2)cc1 | -63.77% | –
2 | O=C(C(CNCc1ccccc1O)c1ccccc1)N1CCOCC1 (stereo not given) | 14.02% | –
3 | O=C(Cc1cccnc1)NCCSc1ccccc1F | -31.8% | –
4 | COc1ccccc1C1(CNCc2ccc(C#N)cc2)CCOCC1 | 76% | –
5 | CCN1CCCC1CN(CCN(C)C)S(=O)(=O)c1ccc(C#N)cc1 (stereo not given) | 58.03% | –
6 | COCCNC(=O)NCCc1cccc(OC)c1O | -51.73% | –
7 | CN(Cc1ccco1)[C@@H]1CN(Cc2cccs2)C[C@@H]2CCCO[C@@H]21.O=C(O)C(F)(F)F.O=C(O)C(F)(F)F | 64.28% | –
8 | CC(O)c1cccc(-n2c(CCC(=O)O)nc3ccccc32)c1 (stereo not given) | -169.3% | –
9 | Cc1ccoc1C(=O)N1CC[C@H]2[C@H](C[C@@H](CN3CCCC3)N2C)C1.O=C(O)C(F)(F)F.O=C(O)C(F)(F)F | -53.97% | –
10 | CCN(CC)S(=O)(=O)CC(=O)N1CCc2ccc(F)cc21 | -118.6% | –
11 | Cn1ccnc1CN1CCCCC1c1nc(-c2ccccc2)no1 (stereo not given) | -149.2% | –
12 | CCC(=O)N(C)C1CCN(Cc2ncc(C)c(OC)c2C)CC1 | -107.4% | –
13 | CN1CCN(C(=O)c2occc2CN2C(=O)Cc3ccccc32)CC1 | 53.65% | –
14 | COc1cccc(N2CCC(N3CCOC(C(F)(F)F)C3)CC2)c1 (stereo not given) | -105.8% | –
15 | O=C(C1CC=CC1)N1C[C@H]2CN(Cc3ccncc3)C(=O)[C@H]2C1.O=C(O)C(F)(F)F | -118.6% | –
16 | Cc1cnc(C(=O)N(CCN(C)C)Cc2ccc(Cl)cc2)cn1 | -38.51% | –
17 | CCc1noc(CN2CCCC(Cn3nc(C)nc3C)C2)n1 (stereo not given) | -109.5% | –
18 | CN(C)c1nc2c(c(N3CCc4ccccc4C3)n1)CCNC2 | 30.67% | –
19 | CSCc1cc(C(=O)NC2(C#N)CC2)ccc1F | -114.4% | –
20 | COc1ccc(C[C@H]2CN(Cc3ccoc3)CC[C@H]2OC)cc1.O=C(O)C(F)(F)F | 74.09% | –
21 | CC(C)CN1C(=O)C2(CCN(Cc3ccsc3)C2)c2ccccc21.O=C(O)C(F)(F)F (stereo not given) | -33.32% | –
22 | CNCC(=O)N1CCCC1c1cncc(Oc2ccc(F)cc2)n1.Cl (stereo not given) | 68.33% | –
23 | O=c1ncn(-c2ccc(F)cc2)c2ncccc12 | -138.9% | –
24 | Cc1sc2nc(C(F)(F)F)nc(N3CCN(C)CC3)c2c1C | 10.88% | –

Row | SMILES | Percent Effect | Percent Effect (4.99 µM)
25 | Cc1ccc2c(c1)C1(CCNCC1)CC2OCC1CC1 (stereo not given) | 44.42% | –
26 | CC(O)CN1CCC(CNCc2cn(-c3ccccc3)nn2)CC1 (stereo not given) | -67.96% | –
27 | CCN(CC1CN(Cc2c(C)noc2C)CCO1)c1cccnn1 (stereo not given) | -53.53% | –
28 | CN1CCN(c2nccc(-c3cncnc3C3CCCCC3)n2)CC1 | 60.54% | –
29 | Clc1cc(NCc2ncc[nH]2)nc2[nH]ccc12 | -55.12% | –
30 | O[C@H]1CC[C@@H](Cc2cc(-c3ccc(F)cc3)on2)O[C@@H]1CNCC1CC1 | 62.55% | –
31 | CN(C)CCN(Cc1ccc(Cl)cc1)C(=O)c1cnccn1 | 32.67% | –
32 | CC(=O)N1CCN(C(=O)Cn2ccc3c(Cl)cccc32)CC1 | -40.91% | –
33 | CC(C)c1nccc(CN2CCC(c3nc4ccccc4n3C)CC2)n1 | -101.6% | –
34 | CC(C)NC(=O)c1cc2c(s1)CCN2c1ncccn1 | -26.36% | –
35 | Fc1cnc(N2CCCC3(CCN(c4ncccn4)C3)C2)nc1 (stereo not given) | -118% | –
36 | COc1ccc(CN(Cc2cncn2C)CC2CCCO2)cc1.O=C(O)CC(O)(CC(=O)O)C(=O)O (stereo not given) | -5.826% | –
37 | Cc1nc(C2CCCNC2)cc(N(C)CCc2cn[nH]c2)n1 (stereo not given) | -154.6% | –
38 | CCn1cc(CNC(=O)CCc2nnc(-c3ccc(C)s3)o2)cn1 | -44.03% | –
39 | Cc1nccn1C1CCCN(C(=O)c2cccc3c2OCO3)C1 (stereo not given) | -58.82% | –
40 | Cc1cccc(N2CCOCC3(C2)CN(c2cnn(C)c2)C(=O)CO3)n1.O=C(O)C(F)(F)F (stereo not given) | -79.15% | –
41 | Cc1ccc2c(n1)N(CC(C)C)CCN(S(C)(=O)=O)C2.O=C(O)C(F)(F)F | -91.42% | –
42 | CC(NCc1ccc(C(N)=O)cc1)c1ccc(Cl)c(Cl)c1.Cl (stereo not given) | 4.882% | –
43 | CCC(NC(=O)CC(F)(F)F)c1ccccc1OCC(=O)N1CCCC1 (stereo not given) | 15.61% | –
44 | CC(C)C[C@H](NC(=O)Cn1ccc2c(Cl)cccc21)C(=O)O | -50.44% | –
45 | CCc1[nH]c2c(CNc3cncc(C(=O)OC)n3)cc(C)cc2c1C | -28.2% | –
46 | Cc1ccc2nc(CN3CCCCC3CCN3CCOCC3)cn2c1 (stereo not given) | 7.984% | –
47 | CCN(CC1CN(Cc2nc(C3CC3)no2)CCO1)c1cccnn1 (stereo not given) | 72.53% | –
48 | COc1ccc(C(=O)O)c(OCC(=O)NC(C)c2ccccc2)c1 (stereo not given) | -10.57% | –

Row | SMILES | Percent Effect | Percent Effect (4.99 µM)
49 | Cc1ccc2nc(C(=O)N3CC(c4cccnc4)C3)cn2c1 | -27.83% | –
50 | Cc1cc(C)cc(NC(=O)CC2CN(Cc3ccccc3)CCO2)c1 (stereo not given) | -128.2% | –
51 | CCC[C@@H]1CN(C(=O)c2ccccc2C(C)=O)C[C@H]1N(C)C | -122.5% | –
52 | Cc1nc(CCNc2nc(N(C)C)nc3c2CCCC3)cc(=O)[nH]1 | -16.34% | –
53 | Cc1ccc(-c2cc(CNc3ncnc4c3CCNCC4)no2)cc1 | 62.41% | –
54 | Cc1cc2n(n1)CC(CNCc1ccccc1Cn1cccn1)CN2 (stereo not given) | -15.62% | –
55 | CNC(=O)CS(=O)(=O)NC1CCC(C)CC1 (stereo not given) | 0.5939% | –
56 | COCCNc1nc2c(c(NCc3ccncc3)n1)CCNCC2 | 12.96% | –
57 | CCC(C)NC(=O)c1cccc(CNCc2csc(C(C)C)n2)c1 (stereo not given) | 46.44% | –
58 | Cc1cc(=O)[nH]c(=O)n1COCc1ccccc1 | -164.1% | –
59 | CC(=O)N1CCN(C[C@H]2CC[C@@H](Cc3ccc4ncccc4c3)O2)CC1 | -19.65% | –
60 | Cc1cc(N2CCC(O)(CN(C)C)C2)c2cc3c(cc2n1)OCO3 (stereo not given) | 89.44% | –
61 | CCC(c1ccc(F)cc1)S(=O)(=O)CCO (stereo not given) | -152% | –
62 | C[C@@H]1CN(C2CCN(Cc3nn(C)c4cccc(Cl)c34)CC2)C[C@H](C)O1 | -11.21% | –
63 | Cn1cnc(S(=O)(=O)N2CCN(Cc3ccco3)CC2)c1Cl | -15.28% | –
64 | CC(C)NC(=O)N1CC[C@@H](N(C)C)[C@@H]1Cc1ccccc1.O=C(O)C(F)(F)F | 14.09% | –
65 | O=C1CCCN1CCC1CCN(C2CCCNC2)CC1 (stereo not given) | -108.9% | –
66 | CCOc1ccc2nc(CN3CCC(CNC(C)=O)C3)ccc2c1 (stereo not given) | 36.59% | –
67 | CCc1ccccc1CNC(=O)CNCC(F)(F)F | -137.2% | –
68 | CC(C)OCCCNC(=O)CN1C=Nc2ccccc2S1(=O)=O | -92.03% | –
69 | COc1ccncc1NCc1ccsc1 | -36.48% | –
70 | CC(C)(C)NC(=O)C1CCCCN1Cc1nccn1CC(F)(F)F (stereo not given) | -48.44% | –
71 | Cc1nc(CN2CCCC2Cn2cccn2)nc2ccccc12 (stereo not given) | 55.28% | –
72 | CC(C)n1ccnc1C1CCN(C(=O)c2cc[nH]n2)CC1 | -87.6% | –

Row | SMILES | Percent Effect | Percent Effect (4.99 µM)
73 | COc1cc(CN2CCCC2)ccc1OC12CCCN(CC1)C2 (stereo not given) | -168.7% | –
74 | CC(O)CCN(C)S(=O)(=O)Cc1ccc(Br)cc1 (stereo not given) | -27.23% | –
75 | O=C(c1ccc2c(c1)OCO2)N1CCCSCC1CN1CCCC1 (stereo not given) | -7.883% | –
76 | COc1cccc(CNCCNS(=O)(=O)Cc2ccccc2)c1 | 54.45% | –
77 | CN1CCNC(=O)C12CCN(Cc1ccco1)CC2.O=C(O)C(F)(F)F.O=C(O)C(F)(F)F | -34.77% | –
78 | COC[C@@]12CCC[C@@H]1CN(C(=O)CN(C)C)C2.O=C(O)C(F)(F)F | -5.547% | –
79 | COc1ccc(CN2CCCC2)cc1Oc1ccc(NC(C)=O)cc1 | -51.76% | –
80 | Cc1ccc2nc(CN(C)Cc3[nH]nc4c3CCC4)[nH]c2c1C | 36.38% | –
81 | CN(Cc1nnc(C2CC2)n1C)S(=O)(=O)c1ccccc1F | -15.64% | –
82 | c1ccc(C(OCCNC2CCc3ncnn3C2)c2ccccc2)cc1 (stereo not given) | 43.54% | –
83 | c1ccc(CCCn2ccnc2-c2cn(C3CCNCC3)nn2)nc1 | – | -23.72% and -17.15%
84 | c1ccc(CN2CCC(NCCSc3cnn[nH]3)CC2)cc1 | -21.85% | –
85 | CC(C)(N)C(=O)N1CCCC1c1cncc(Oc2ccccc2)n1 (stereo not given) | 77.57% | –
86 | CCc1ccccc1OCCN(C)C(=O)CCN1CCCO1 | -98.11% | –
87 | CC(C)CN1CCCC1c1ccc(C(=O)Nc2cn(C)nn2)s1 (stereo not given) | 51.14% | –
88 | CNS(=O)(=O)c1cccc(C(C)NCc2ccccc2)c1 (stereo not given) | 57.8% | –
89 | C[C@@H]1CN(C(=O)c2cc(Cn3ccc4ccccc43)[nH]n2)C[C@H](C)O1 | -126.8% | –
90 | Cc1ccc2c(c1)C(NC(C)C)CC21CCNCC1.Cl (stereo not given) | -48.62% | –
91 | O=C(CC(SC1CCCCC1)C(=O)O)c1ccc(Br)cc1 (stereo not given) | -115.9% | –
92 | O=C(NCc1ccc(Cl)cc1Cl)NCC1(O)CCSC1 (stereo not given) | 0.496% | –
93 | Cc1nn(C2CCS(=O)(=O)C2)c(O)c1Cc1ccccc1Cl (stereo not given) | -17.18% | –
94 | Cc1oncc1C(=O)N1CCC2(CCN(Cc3cccnc3)C2=O)C1.O=C(O)C(F)(F)F (stereo not given) | -151.7% | –
95 | CCn1cc(C2=CCN(CCCOc3ccccc3)CC2)cn1 | 81.92% | –
